Results taken from PubChem BioAssay AID2058 (Sanford-Burnham Center for Chemical Genomics, 2009).
The campaign covered roughly 290,000 compounds. About 150 (0.052%) were called active. The list comes from a sample in which actives are over-represented; it also holds similar structures and randomly drawn compounds. Measured potencies and affinities stand elsewhere. Unmarked numbers belong to inactive results.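 How the source made its calls: active means inhibition of at least 50% with at least 30 cells and total cytoplasm GFP at most 10,000,000; inconclusive means under 30 cells or total GFP of 10,000,000 plus; inactive means the rest.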

Biological target: G-protein coupled receptor 35 (Homo sapiens) (UniProt Q9HC97)
Sequence (Q9HC97 whole entry, looked up): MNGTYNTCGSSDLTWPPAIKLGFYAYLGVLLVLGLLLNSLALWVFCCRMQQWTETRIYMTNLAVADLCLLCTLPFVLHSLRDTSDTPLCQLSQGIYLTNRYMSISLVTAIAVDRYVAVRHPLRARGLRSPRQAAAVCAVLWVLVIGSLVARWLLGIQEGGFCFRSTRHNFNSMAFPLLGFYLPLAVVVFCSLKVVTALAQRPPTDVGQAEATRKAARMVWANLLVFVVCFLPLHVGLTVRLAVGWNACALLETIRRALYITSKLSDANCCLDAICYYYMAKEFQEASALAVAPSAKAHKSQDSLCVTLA
Experiment: GPR35 antagonists blocking zaprinast-driven arrestin recruitment, primary screen, imaging, U2OS, beta-arrestin-GFP, zaprinast agonist (AID 2058)
Conditions: U2OS GPR35 beta-arrestin-GFP translocation imaging, zaprinast antagonism; at 10 µM; hits give high values

Row | SMILES | inhibition
1 | Cc1ccccc1Cn1c2ccccc2c2cnn(CC(=O)NCCCN3CCN(C)CC3)c(=O)c21 | -6.2%
2 | COc1cc(/C=C(\C#N)c2nc3ccc(C)cc3[nH]2)c([N+](=O)[O-])cc1OC | 2.2%
3 | COc1ccc(-c2nnn(CC(=O)N(CCCO)C(C(=O)NC3CCCC3)c3ccc(F)cc3)n2)cc1 (centres undefined) | 4%
4 | O=S(=O)(NN1CCOCC1)c1cc(Cl)cc(Cl)c1O | -8.3%
5 | O=C(Nc1nc2ccc(Cl)cc2s1)c1ccc(N2CCCCC2)c([N+](=O)[O-])c1 | 4.2%
6 | O=C(/C=C/c1ccco1)Nc1ccccc1C(=O)Nc1cccc(C(=O)O)c1 | -11.1%
7 | Cn1cc(CN2CCC(n3nccc3NC(=O)c3ccccc3Cl)CC2)cn1 | -15.2%
8 | O=C(CSc1nc(O)c(C2CCCCC2)c(=O)[nH]1)Nc1ccccc1Cl | -1.9%
9 | O=C(CN1C(=O)S/C(=C\c2ccc(C(=O)O)cc2)C1=O)Nc1ccccc1 | -1.7%
10 | CCSC1=NSC2=NC(=O)/C(=C\c3coc4ccccc4c3=O)C(=N)N12 | 36.4%
11 | C=CCSc1n[nH]c(-c2cccs2)n1 | 13.6%
12 | CS(=O)(=O)N1N=C(c2ccc(Br)cc2)CC1c1ccc2c(c1)OCO2 (centres undefined) | 20.6%
13 | O=C(Nc1ccc(C2=NCCN2)cc1)c1ccc(C(=O)Nc2ccc(C3=NCCN3)cc2)c([N+](=O)[O-])c1 | -3.6%
14 | CCN1/C(=C/C=C/C=C/C=C/c2sc3ccccc3[n+]2CC)Sc2ccccc21 | 44.3%
15 | CCCCc1nc(SCC(=O)Nc2nnc(CCCC)s2)n[nH]1 | -13.1%
16 | CCCN1CC=C2C(C#N)=C(N)C(C#N)(C#N)C(c3cccc(OC)c3OC)C2C1 (centres undefined) | 101% (active)
17 | O=C(/C=C/c1cccs1)c1cc(Cl)ccc1O | -8.1%
18 | N#Cc1c(C(F)(F)F)cc(-c2cccs2)nc1SCc1cccnc1 | -12.1%
19 | Cc1ccc(C2C3CSCC=C3C(C#N)=C(N)C2(C#N)C#N)cc1 (centres undefined) | 1.6%
20 | CC(C)(C=O)C1=CC(=O)c2ccccc2C1=O | 78.8% (active)
21 | CCOC(=O)c1c(-c2ccccc2)csc1NC(=O)/C(C#N)=C/c1ccc(OC)c(OC)c1 | -10.8%
22 | Cc1ccc(NC(=O)COc2ccccc2C(=O)Nc2ccccc2)cc1Cl | -17.7%
23 | CCOc1ccccc1CNc1nnnn1C | 2.8%
24 | Cc1c(C(=O)Nc2ccc3c(c2)OCCO3)sc2ncnc(N3CCCCC3C)c12 (centres undefined) | 1.3%
